This is part of a sample that, as a whole, favours compounds with a hit. Of some 83,000 tested, about 20% had one in any assay.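 96-well plates, one dose, 48 hours. Percent growth reported; active if below 10.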 Values without a mark were called inactive. The source made the active and inactive calls.

Experimental findings from PubChem BioAssay (NCI) are described below.

What all share (assay): NCI-60 one-dose screen, 48 h (100 = growth as untreated, 0 = no growth, -100 = all killed)
One experiment deals with DU-145 prostate. As to conditions: 10 µM unless noted.
The next experiment has as its system K-562 leukemia. As to conditions: 10 µM unless noted.
The next experiment deals with MALME-3M melanoma. As to conditions: 10 µM unless noted.
Another experiment deals with MDA-MB-231 breast. To be noted: 10 µM unless noted.
The next experiment relates to RXF 393 renal. To be noted: 10 µM unless noted.
The next experiment has as its system SF-268 CNS. As to conditions: 10 µM unless noted.
A further experiment concerns SF-295 CNS. To be noted: 10 µM unless noted.
For the next experiment, the system named is SF-539 CNS. As to conditions: 10 µM unless noted.
For a further experiment, the system named is UACC-257 melanoma. To be noted: 10 µM unless noted.
Another experiment relates to M14 melanoma. To be noted: 10 µM unless noted.
In a further experiment the test system is HCT-15 colon. As to conditions: 10 µM unless noted.
In another experiment the test system is HT29 colon. As to conditions: 10 µM unless noted.
Another experiment deals with SNB-75 CNS. To be noted: 10 µM unless noted.
The test system of the next experiment is U251 CNS. To be noted: 10 µM unless noted.
The subject of the next experiment is PC-3 prostate. To be noted: 10 µM unless noted.
The subject of another experiment is SK-MEL-5 melanoma. As to conditions: 10 µM unless noted.
The next experiment deals with UACC-62 melanoma. To be noted: 10 µM unless noted.
For the next experiment, the system named is LOX IMVI melanoma. As to conditions: 10 µM.
The test system of the next experiment is SK-MEL-28 melanoma. To be noted: 10 µM unless noted.

With `CCCCSc1nc(NCCc2c[nH]c3ccccc23)c(C#N)c(-c2ccccc2)n1`, the growth is 54% in the experiment with DU-145 prostate; 8.19% (active) in the experiment with K-562 leukemia; 86.9% in the experiment with MALME-3M melanoma; 18.3% with MDA-MB-231 breast; -8.31% (active) with RXF 393 renal; 39.9% with SF-268 CNS. Also, the growth in the experiment with SF-295 CNS was 48.4%; with SF-539 CNS it was 46.6%; in the experiment with UACC-257 melanoma, 81.4%; in the experiment with M14 melanoma it was 60.1%; in the experiment with HCT-15 colon it was 16.8%; in the experiment with HT29 colon it was 1.16% (active). Besides, the growth in the experiment on SNB-75 CNS was 70.7%; in the experiment with U251 CNS, 8.25% (active); in the experiment on PC-3 prostate it was 13.2%; in the experiment on SK-MEL-5 melanoma it was 17.2%; in the experiment with UACC-62 melanoma it was 72%; in the experiment with LOX IMVI melanoma, -34% (active). The growth in the experiment on SK-MEL-28 melanoma was 81.1%.

`CN(C)c1ccnc(CNCCSC2(c3ccccc3)c3ccccc3C=Cc3ccccc32)c1`: the growth in the experiment on DU-145 prostate was -26.1% (active); with K-562 leukemia it was -27.1% (active); with MALME-3M melanoma, -93.4% (active); with MDA-MB-231 breast it was -49.5% (active); with RXF 393 renal it was -36.6% (active); in the experiment on SF-268 CNS it was -30.7% (active). Further, the growth in the experiment with SF-295 CNS was -70.5% (active); in the experiment with SF-539 CNS, -96.5% (active); in the experiment on UACC-257 melanoma, -66.3% (active); with M14 melanoma it was -80.8% (active); in the experiment on HCT-15 colon, -36.9% (active); in the experiment with HT29 colon, -46.4% (active). For the same molecule, the growth with SNB-75 CNS is -10.9% (active); in the experiment on U251 CNS, -77.1% (active); in the experiment on PC-3 prostate, -23.3% (active); in the experiment on SK-MEL-5 melanoma, -99.4% (active); in the experiment on UACC-62 melanoma, -32.2% (active); in the experiment on LOX IMVI melanoma, -96.2% (active). In addition, the growth in the experiment on SK-MEL-28 melanoma is -64.6% (active).

On to `CN(C)c1nc(NCCNS(=O)(=O)c2ccc(C(=O)/C=C/c3ccc(F)cc3)cc2)nc(Nc2ccc(F)cc2)n1`, for which the growth with DU-145 prostate was -83.9% (active); in the experiment on K-562 leukemia, -21.9% (active); with MALME-3M melanoma, -83.3% (active); in the experiment on MDA-MB-231 breast, -93% (active); in the experiment on RXF 393 renal it was -97% (active); in the experiment with SF-268 CNS, -59% (active). For the same molecule, the growth was -78.3% (active) in the experiment with SF-295 CNS; -99.7% (active) in the experiment on SF-539 CNS; -80.6% (active) with UACC-257 melanoma; -83% (active) in the experiment with M14 melanoma; -91.7% (active) in the experiment with HCT-15 colon; -100% (active) with HT29 colon. The growth with SNB-75 CNS was -16.4% (active); in the experiment with U251 CNS it was -100% (active); in the experiment on PC-3 prostate, -75.2% (active); in the experiment on SK-MEL-5 melanoma, -99.6% (active); with UACC-62 melanoma, -97.1% (active); with LOX IMVI melanoma it was -100% (active). Also, in the experiment on SK-MEL-28 melanoma, the growth was -100% (active).

`COc1cc(C2CC(c3ccc(S(=O)(=O)NCCNc4nc(Nc5ccc(F)cc5)nc(N(C)C)n4)cc3)=Nc3c(N)nc(N)nc3N2)cc(OC)c1OC` (stereo unspecified): the growth was 103% in the experiment with DU-145 prostate; 47.2% in the experiment on K-562 leukemia; 84.4% in the experiment on MALME-3M melanoma; 43.7% in the experiment with MDA-MB-231 breast; 74% with RXF 393 renal; 82.8% in the experiment on SF-268 CNS. Further, the growth with SF-295 CNS was 94%; in the experiment with SF-539 CNS, 86%; with UACC-257 melanoma, 97.9%; in the experiment on M14 melanoma, 101%; with HCT-15 colon, 92.5%; in the experiment on HT29 colon it was 96.5%. The growth in the experiment on SNB-75 CNS is 82.8%; in the experiment with U251 CNS, 69.6%; in the experiment on PC-3 prostate, 86.3%; with SK-MEL-5 melanoma it was 64.2%; in the experiment with UACC-62 melanoma, 76.4%; in the experiment on LOX IMVI melanoma, 66.9%. The growth with SK-MEL-28 melanoma is 88.1%.

In the case of `CCCSc1nc(NCCc2c[nH]c3ccccc23)c(C#N)c(-c2ccc(F)cc2)n1`, the growth was 63.7% in the experiment with DU-145 prostate; 27.7% in the experiment with K-562 leukemia; 75.4% in the experiment with MALME-3M melanoma; 29.2% in the experiment with MDA-MB-231 breast; 24.8% with RXF 393 renal; 53.8% with SF-268 CNS. Also, the growth was 41.2% with SF-295 CNS; 44.7% with SF-539 CNS; 74.6% with UACC-257 melanoma; 75.5% in the experiment with M14 melanoma; 18.8% with HCT-15 colon; 15.6% in the experiment on HT29 colon. Also, the growth is 85.7% in the experiment on SNB-75 CNS; 28.2% in the experiment on U251 CNS; 23.8% in the experiment with PC-3 prostate; 13.1% in the experiment on SK-MEL-5 melanoma; 54.6% in the experiment on UACC-62 melanoma; 21.1% in the experiment on LOX IMVI melanoma. In addition, in the experiment on SK-MEL-28 melanoma, the growth is 63.3%.

In the case of `Cc1cc(=O)oc2cc(OCCOc3ccc(/C=C/C(=O)Nc4ccccc4N)cc3)ccc12`, the growth with DU-145 prostate is 35.9%; in the experiment with K-562 leukemia, 21.1%; in the experiment with MALME-3M melanoma, 48.6%; in the experiment on MDA-MB-231 breast it was -16.1% (active); in the experiment on RXF 393 renal it was 31%; in the experiment with SF-268 CNS, 27.9%. Further, the growth with SF-295 CNS was 30.6%; with SF-539 CNS, 18.9%; in the experiment with UACC-257 melanoma, 30.3%; in the experiment with M14 melanoma, 54.2%; in the experiment with HCT-15 colon, 39.7%; with HT29 colon, 30.5%. The growth in the experiment with SNB-75 CNS was 36.6%; in the experiment on U251 CNS, 30.7%; with PC-3 prostate it was 32.1%; with SK-MEL-5 melanoma, -87.6% (active); in the experiment on UACC-62 melanoma, 33.2%; in the experiment with LOX IMVI melanoma it was -73.2% (active). Also, the growth in the experiment with SK-MEL-28 melanoma is 39.9%.

As for `COc1ccc(NC(=O)[C@H](C)N)cc1C(=O)Nc1cccc(C2CC(=O)c3c(cc(OC)c(OC)c3OC)O2)c1` (stereo partly specified), the growth in the experiment on DU-145 prostate was 86.6%; in the experiment with K-562 leukemia, 75.8%; in the experiment on MALME-3M melanoma, 105%; in the experiment on MDA-MB-231 breast, 87.3%; with RXF 393 renal, 92.8%; with SF-268 CNS it was 81.5%. The growth with SF-295 CNS was 119%; in the experiment with SF-539 CNS, 89.3%; with UACC-257 melanoma it was 107%; with M14 melanoma it was 110%; in the experiment on HCT-15 colon, 83.9%; in the experiment with HT29 colon, 109%. Besides, the growth was 88.6% with SNB-75 CNS; 93.1% in the experiment on U251 CNS; 72.4% in the experiment with PC-3 prostate; 76.9% with SK-MEL-5 melanoma; 84.4% in the experiment on UACC-62 melanoma; 89.2% in the experiment with LOX IMVI melanoma. Moreover, in the experiment on SK-MEL-28 melanoma, the growth was 101%.

`COc1ccc(-c2ccnc(SCc3cc4cc(Cl)ccc4[nH]c3=O)n2)cc1`: the growth is 35.6% in the experiment with DU-145 prostate; 79.1% in the experiment with K-562 leukemia; 27.9% with MALME-3M melanoma; 26.9% with MDA-MB-231 breast; -10.7% (active) in the experiment with RXF 393 renal; 0.935% (active) with SF-268 CNS. For the same molecule, the growth in the experiment on SF-295 CNS is 26.5%; in the experiment on SF-539 CNS, 46.2%; in the experiment with UACC-257 melanoma, 72.1%; in the experiment on M14 melanoma it was 73.8%; in the experiment with HCT-15 colon, 80.8%; with HT29 colon it was 84.7%. For the same molecule, the growth with SNB-75 CNS was -7.9% (active); with U251 CNS, 0.922% (active); in the experiment on PC-3 prostate, 29.6%; in the experiment with SK-MEL-5 melanoma, 37.4%; with UACC-62 melanoma, 42.5%; in the experiment on SK-MEL-28 melanoma it was 64.3%.
